Bioassay records: PubChem, National Center for Advancing Translational Sciences (NCATS)
HP1b chromo inh: HTS for Inhibitors of HP1-beta Chromodomain Interactions with Methylated Histone Tails; 390,000 compounds, 0.56% hits; AlphaScreen HP1-beta / biotin-H3K9me3 peptide binding; Potency, µM (doses to about 114 µM), hits mostly inhibitors; further: nearly all actives have a fitted effect of over 70% in size
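Compound inhibition of the preformed complex between 50 nM HP1-beta and 50 nM biotinylated H3K9me3 peptide was read by AlphaScreen. Buffer was PBS pH 7.4 with 0.01% Tween-20. Incubations ran 30 min at room temperature, with 10 ug/mL donor/acceptor beads.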
PLK1 PBD inh: qHTS for Inhibitors of PLK1-PDB (polo-like kinase 1 - polo-box domain): Primary Screen; 360,000 compounds, 2.8% hits; Serine/threonine-protein kinase PLK1 (Homo sapiens), P53350; Potency, µM, actives largely listed as inhibitors; Plk1 PBD binding of FITC phosphopeptide, fluorescence polarization; further: series mostly up to about 57 µM; nearly all actives have a fitted effect of over 65% in size
Target sequence (P53350 whole entry, looked up, the tested form may be a part): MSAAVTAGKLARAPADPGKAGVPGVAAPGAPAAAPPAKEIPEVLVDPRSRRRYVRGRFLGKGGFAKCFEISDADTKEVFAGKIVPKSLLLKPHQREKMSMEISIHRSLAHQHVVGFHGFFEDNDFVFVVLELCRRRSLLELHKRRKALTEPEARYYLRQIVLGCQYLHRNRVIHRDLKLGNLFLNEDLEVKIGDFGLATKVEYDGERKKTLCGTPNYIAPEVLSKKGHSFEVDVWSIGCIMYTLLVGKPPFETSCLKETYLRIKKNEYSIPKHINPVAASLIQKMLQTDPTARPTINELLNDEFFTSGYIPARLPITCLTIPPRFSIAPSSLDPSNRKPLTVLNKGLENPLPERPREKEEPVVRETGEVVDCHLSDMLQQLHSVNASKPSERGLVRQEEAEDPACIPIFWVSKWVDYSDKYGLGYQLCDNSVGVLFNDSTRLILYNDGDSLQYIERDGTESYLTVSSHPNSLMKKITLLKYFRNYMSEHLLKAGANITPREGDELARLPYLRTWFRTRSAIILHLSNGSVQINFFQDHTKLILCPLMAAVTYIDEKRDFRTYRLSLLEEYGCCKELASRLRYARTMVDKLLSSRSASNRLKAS
JMJD2A Tudor inh: qHTS Assay for Inhibitors of JMJD2A-Tudor Domain; Lysine-specific demethylase 4A (Homo sapiens), O75164; AlphaScreen JMJD2A-Tudor / H3K4me3 peptide binding; Potency, µM (doses to about 114 µM), most hits filed as inhibitors; 390,000 compounds, 4.4% hits; AID 504339, 2011; further: nearly all actives have a fitted effect of over 50% in size
PI5P4Ka inh: qHTS for Inhibitors of phosphatidylinositol 5-phosphate 4-kinase (PI5P4K); 330,000 compounds, 1.2% hits; PI5P4Kalpha enzyme, ADP-Glo luminescence, 60 min; active compounds read low; max response, %; AID 652105, 2013; active means max response of -50% or lower; inconclusive means between -30% and -50%; inactive means -30% or higher; further: value at the top dose of about 77 µM
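PI5P4Kalpha ADP-Glo assay; 5 microM ATP final; 60 min RT reaction; HEPES pH 7.4/EGTA/CHAPS, 5% DMSO; controls lacking substrate or enzyme; luminescent end-point.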
BAZ2B block: qHTS Assay for Inhibitors of BAZ2B. AlphaScreen BAZ2B-H3K14Ac peptide displacement. Bromodomain adjacent to zinc finger domain protein 2B (Homo sapiens), Q9UIF8. Potency, µM (titrated, usually from 114 µM), most hits filed as inhibitors. 360,000 compounds, 4.4% hits; further: nearly all actives have a fitted effect of over 60% in size
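BAZ2B (50 nM) with biotin-H3(5-23)K14Ac peptide (50 nM) in PBS pH 7.4, 0.01% Tween-20, preformed 30 min, then compound 30 min at room temperature; top concentration 110uM. AlphaScreen streptavidin donor/nickel chelate acceptor beads (10 ug/mL final), 20 min dark, signal read.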
GCN5L2 inh: qHTS Assay for Inhibitors of GCN5L2. Histone acetyltransferase KAT2A (Homo sapiens), Q92830. GCN5L2 HAT assay, ThioGlo1 CoA-SH fluorescence. Potency, µM (top dose mostly 58.9 µM), most hits filed as inhibitors. 390,000 compounds, 0.21% hits
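Fluorescence readout, Ex340nm/Em540nm: ThioGlo1 (50uM final) reacts with free CoA thiol released as 20nM GCN5L2 acetylates H3(1-25) peptide (75uM) using acetyl-CoA (70uM). Compound and enzyme sat 15 min beforehand; 20 min room-temperature reaction.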
Each line names hits and unclear results; the compound was inactive in the other large screens; ! = not active in a repeat. In the library only some 7% were active in any assay of this set; here they are far more common. Unless noted, the call rests on the fitted dose curve; in most records, active means well fitted curve in the direction sought with a large enough effect; inconclusive means small, poorly fitted or top-dose-only effect, or another doubt; inactive means no such curve, though single readings can be large; an effect the other way counts as inactive or inconclusive.

Cc1cc(C)c(NC(=O)C(C)n2c(=O)cc(C)c3c(C)nn(-c4ccccc4)c32)c(C)c1 (stereo not drawn)	none (no result: PLK1 PBD inh, PI5P4Ka inh)
O=[N+]([O-])c1ccc(C(=S)N2CCC(Cc3ccccc3)CC2)cc1	HP1b chromo inh inconclusive, JMJD2A Tudor inh inconclusive, BAZ2B block inconclusive
Cc1ccc2nc(N3C(=O)C(O)=C(C(=O)c4ccc(C)o4)C3c3ccco3)sc2c1 (stereo not drawn)	PLK1 PBD inh inconclusive, JMJD2A Tudor inh 50.1µM, PI5P4Ka inh inconclusive, BAZ2B block 50.1µM
CCOC(=O)CSc1nnc(CNc2ccc(Cl)cc2)n1-c1ccccc1	none (no result: PI5P4Ka inh)
Cc1cc2n(n1)C(c1ccc(N(C)C)cc1)Nc1ccccc1-2 (stereo not drawn)	JMJD2A Tudor inh 44.7µM (no result: PI5P4Ka inh)
COC(=O)c1ccc(N/C(C)=C/C(=O)c2ccc(C)o2)cc1	JMJD2A Tudor inh 89.1µM
O=C(CNCC1CCCO1)Nc1ccccc1-n1cccc1 (stereo not drawn)	JMJD2A Tudor inh 5.01µM, BAZ2B block 50.1µM (no result: PI5P4Ka inh)
CCOc1ccc(C(=O)N2CCN(Cc3cc(=O)n4nc(-c5cccc(OC)c5)sc4n3)CC2)cc1	none (no result: PLK1 PBD inh, PI5P4Ka inh)
O=C1CSC(=S)N1/N=C/c1cc(Br)c(O)c(Br)c1	JMJD2A Tudor inh 16µM, PI5P4Ka inh -106, BAZ2B block 35µM
CN(Cc1ccccc1)Cc1c(O)ccc2ccccc12	HP1b chromo inh inconclusive, PLK1 PBD inh inconclusive, JMJD2A Tudor inh 3.98µM, BAZ2B block 79.4µM
N#CCCN(C(=O)c1ccco1)c1ccccc1	none
O=C(CCN1C(=O)/C(=C/c2ccccc2Cl)SC1=S)N1CCOCC1	BAZ2B block inconclusive
COC1=C(c2ccccc2)C(=O)c2ccccc2C1=O	HP1b chromo inh inconclusive, PLK1 PBD inh inconclusive, JMJD2A Tudor inh inconclusive, BAZ2B block 44.7µM
O=C(CNCCc1ccc(Cl)cc1)Nc1ccc(C(=O)N2CCCCC2)cc1	HP1b chromo inh inconclusive, JMJD2A Tudor inh 3.16µM, BAZ2B block 20µM
COc1ccc(CNC(=O)CCC2N=C3c4ccccc4N=C(SCc4cccc(F)c4)N3C2=O)cc1 (stereo not drawn)	none (no result: PLK1 PBD inh, PI5P4Ka inh)
O=C(Nc1cccc(NC(=O)c2ccco2)n1)c1ccco1	none
O=C(O)CC1S/C(=N/N=C/c2ccc(-c3ccccc3[N+](=O)[O-])o2)NC1=O (stereo not drawn)	JMJD2A Tudor inh inconclusive, BAZ2B block 50µM (no result: PI5P4Ka inh)
CC(=O)Nc1ccc(S(=O)(=O)N2CCN(Cc3cccs3)CC2)cc1	HP1b chromo inh 32µM, BAZ2B block 35µM
COc1ccc(CNc2ccccc2SC)cc1OC	JMJD2A Tudor inh 79µM, BAZ2B block inconclusive (no result: PI5P4Ka inh)
CCc1ncc(CN2CCCC(C(=O)Nc3cccc(-c4ccc(F)cc4)c3)C2)cn1 (stereo not drawn)	none
O=C1CCC(C(=O)N2CCCC(C(=O)c3ccc4c5c(cccc35)CC4)C2)=NN1 (stereo not drawn)	none
COc1ccc(OC)c(NC(=O)C(OC(=O)CNC(=O)c2ccccc2)c2ccccc2)c1 (stereo not drawn)	none (no result: HP1b chromo inh, PLK1 PBD inh, PI5P4Ka inh, BAZ2B block, GCN5L2 inh)
COc1ccc(NC(=O)c2cccc(N3C(=O)C4C5C=CC(C6CC56)C4C3=O)c2)c(OC)c1 (stereo not drawn)	PLK1 PBD inh 23.8µM, JMJD2A Tudor inh inconclusive
CC(=O)c1ccc(NC(=O)CSc2nccn2Cc2ccco2)cc1	none (no result: PLK1 PBD inh, PI5P4Ka inh)
C=C1CN(CC(=O)OC)S(=O)(=O)c2ccccc21	JMJD2A Tudor inh 89µM!
O=C(N/N=C/c1ccc(O)c(O)c1)c1ccc(-n2cnnn2)cc1	JMJD2A Tudor inh inconclusive, BAZ2B block 50.1µM
O=C(CSc1ccccc1)Nc1ccc(-c2nc3ccccc3[nH]2)cc1	BAZ2B block inconclusive, GCN5L2 inh inconclusive
C=CCn1cccc(C(=O)Nc2cc(OC)c(OC)c(OC)c2)c1=O	PLK1 PBD inh 21.2µM, JMJD2A Tudor inh 31.6µM, PI5P4Ka inh inconclusive
Cc1ccc(NCc2cccnc2)c(Br)c1	HP1b chromo inh inconclusive, JMJD2A Tudor inh 3.2µM, BAZ2B block 79µM
